The list is not random: actives were taken first. Their share in the collection is about 2.4%.
Pol kappa inh – blocks human DNA polymerase kappa activity; Q9UBT6; purified Pol kappa, fluorescent DNA synthesis assay, 10 min; Potency, µM (doses to about 107 µM), without a hit: at the highest dose activity, negative = inhibition, hits mostly inhibitors; 400,000 tested, 0.53% active; also: % is scaled to controls: 0 for no effect and ±100 for the full control effect
Target sequence (Q9UBT6 whole entry, looked up): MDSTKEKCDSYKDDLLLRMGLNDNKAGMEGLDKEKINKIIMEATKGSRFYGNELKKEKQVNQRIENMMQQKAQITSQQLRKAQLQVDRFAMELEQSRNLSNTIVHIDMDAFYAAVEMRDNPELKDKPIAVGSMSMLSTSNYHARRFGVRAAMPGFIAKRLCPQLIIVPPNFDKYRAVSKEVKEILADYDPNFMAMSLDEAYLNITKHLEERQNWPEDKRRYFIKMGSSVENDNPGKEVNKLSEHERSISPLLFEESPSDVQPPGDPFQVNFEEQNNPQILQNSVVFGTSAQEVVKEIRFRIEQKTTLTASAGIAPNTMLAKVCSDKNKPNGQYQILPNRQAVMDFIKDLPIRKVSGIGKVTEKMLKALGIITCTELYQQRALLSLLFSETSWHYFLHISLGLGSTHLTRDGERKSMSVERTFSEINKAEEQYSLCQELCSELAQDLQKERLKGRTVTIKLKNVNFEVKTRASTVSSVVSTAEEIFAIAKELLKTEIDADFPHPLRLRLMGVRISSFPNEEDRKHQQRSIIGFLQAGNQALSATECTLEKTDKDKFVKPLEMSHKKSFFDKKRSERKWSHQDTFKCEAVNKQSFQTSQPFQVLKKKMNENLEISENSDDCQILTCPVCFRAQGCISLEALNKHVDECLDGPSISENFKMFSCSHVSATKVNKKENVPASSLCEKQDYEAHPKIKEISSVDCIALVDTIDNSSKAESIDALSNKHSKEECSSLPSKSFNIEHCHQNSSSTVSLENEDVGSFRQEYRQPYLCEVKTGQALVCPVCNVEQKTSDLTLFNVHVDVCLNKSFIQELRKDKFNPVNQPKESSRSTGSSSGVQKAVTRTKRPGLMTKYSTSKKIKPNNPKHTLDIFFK
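50 nM final substrate added after 15 min RT preincubation of 10 nM Pol kappa with compound; fluorescence read at 0 and 10 min.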
Pol iota inh – inhibitors of human DNA polymerase iota. Potency, µM (doses to about 115 µM), without a hit: top-dose activity, negative = inhibition, usual class: inhibitors. AID 588590. 390,000 tested, 1% active. Pol iota fluorescent replication assay, 10 min
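Pol iota at 10 nM preincubated 15 min with compounds at room temperature; reaction started with fluorescent substrate, 50 nM final. Fluorescence read kinetically at 0 and 10 min; buffer-only wells as negative control.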
POLH inh – blocks human DNA polymerase eta activity | Q9Y253 | Potency, µM (titrated, usually from 114 µM), without a hit: at the highest dose activity change, negative = inhibition, hits mostly inhibitors | recombinant Pol eta, fluorescent DNA replication assay | 390,000 tested, 1.2% active | AID 588591; also: % is scaled to controls: 0 for no effect and ±100 for the full control effect
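Pol eta (10 nM) was preincubated with compounds for 15 min at room temperature, after which fluorescent replication substrate (50 nM final) was added to start the reaction. Fluorescence was read kinetically at 0 and 10 min.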
WRN inhibitor – WRN helicase (human) inhibition | Q14191 | WRN helicase unwinding, fluorescent forked duplex, kinetic | Potency, µM (highest dose often 114 µM), without a hit: at the top dose activity change, negative = inhibition, usual class: inhibitors | 360,000 tested, 0.46% active | AID 651768; also: % is scaled to controls: 0 for no effect and ±100 for the full control effect; nearly all actives have a fitted effect of over 55% in size
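Screening of the MLSMR collection measured strand separation of a quenched forked DNA duplex (100 nM) by 20 nM WRN with 2 mM ATP, all final. Compounds were preincubated with enzyme 15 min at room temperature.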
FEN1 inh-1 – inhibitors of human flap endonuclease 1. Recombinant FEN1 flap cleavage, fluorescence, 15 min. Potency, µM (titrated, usually from 114 µM), without a hit: top-dose activity change, negative = inhibition, usual class: inhibitors. 390,000 tested, 0.35% active; also: % is scaled to controls: 0 for no effect and ±100 for the full control effect; nearly all actives have a fitted effect of over 65% in size
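FEN1 at 10 nM, compound pretreatment for 15 min (room temperature), 50 nM final substrate to initiate; endpoint reads at 0 and 15 min; DMSO-only plates used as vehicle background.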
POLB inh – blocks human DNA polymerase beta activity; P06746; Pol beta primer extension/strand displacement, fluorescence kinetic; Potency, µM (highest dose often 114 µM), for inactives: at the highest dose activity change, negative = inhibition, actives largely listed as inhibitors; 340,000 tested, 1.3% active; also: % is scaled to controls: 0 for no effect and ±100 for the full control effect
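Pol beta (10 nM) was preincubated with compound for 15 min at room temperature. The reaction was then started with 50 nM substrate and read immediately and after a further 10 min at room temperature.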
FEN1 inh-2 – confirmation of human FEN1 inhibitors | shares compounds with FEN1 inh-1 | 880 tested, 79% active | Potency, µM, most hits filed as inhibitors | FEN1 flap cleavage, TAMRA/BHQ2 fluorogenic DNA substrate; also: nearly all actives have a fitted effect of over 60% in size
Active calls of the source: *; u = inconclusive; x = no result shown; ! = a repeat was not active; [ ] = remark or other dose. Calls follow the shape of the dose curve; as a rule, active = well fitted curve in the direction sought with a large enough effect; inconclusive = small, poorly fitted or top-dose-only effect, or another doubt; inactive = no such curve, though single readings can be large; an effect the other way counts as inactive or inconclusive. Potency is read from the fitted curve at half-maximal effect.

SMILES | Pol kappa inh | Pol iota inh | POLH inh | WRN inhibitor | FEN1 inh-1 | POLB inh | FEN1 inh-2
C/C(=N\Nc1nc2ccccc2c(=O)n1O)c1ccco1 | -23% | 18µM* | u | -14%[11.6 µM] | u | u | 30*
Cc1ccc(NC2=CC(c3ccccc3F)N(c3ccc(C)cc3)C2=O)cc1 (stereo not drawn) | -26% | 48% | -23% | x | -18% | -12% | x
CCOc1ccc(N=Cc2c(C)[nH]n(-c3nc4ccccc4[nH]3)c2=O)cc1 | u | 5% | 16µM* | u | u | 22µM* | u
O=C1C[C@H](c2ccccc2)Oc2cc(O)cc(O)c21 | -3%[19.4 µM] | x | x | x | x | x | x
CCCN(CCC)CCCNC(=O)c1cc2c(-c3ccc(Cl)cc3)nn(C)c2s1 | -10% | -1% | -7% | x | u | 20µM* | u
COc1ccc2cc3c(N)c(C(=O)NCc4ccco4)sc3nc2c1 | u | u | u | -18% | u | 3% | x
COc1ccc(/C=C2\C(=N)N3N=C(CC(=O)N4CCOCC4)SC3=NC2=O)cc1 | 0% | u | -7% | 11% | -3% | 3% | x
O=C(C[N+]1(CCc2ccccc2)CCOCC1)c1cccc([N+](=O)[O-])c1 | 2% | 9% | x | x | -1% | x | x
Cc1ccc(S(=O)(=O)NCCc2nnc3ccc(SCc4ccccc4F)nn23)cc1 | 1% | 20% | -14% | x | -5% | 9% | x
COc1ncc2nc(-c3cccs3)c(=O)n(C)c2n1 | -7%[60.1 µM] | x | x | x | x | x | x
Cc1cc(C)nc(/N=C(\N)Nc2ccc3c(c2)OCCO3)n1 | 26% | 13% | 3% | 17%[57.1 µM] | 79µM* | 0% | 67*
CN(C)CCOC(=O)c1ccc2[nH]c3c(c2c1)CSCC3 | -6% | 115% | -18% | -9%[11.6 µM] | 50µM* | 15% | 85*
O=C(NCC1CCN(c2ccc(S(=O)(=O)N3CCOCC3)cc2)CC1)c1cccc(Cl)c1 | -6% | 12% | -11% | -8% | -21% | -17% | x
O=C(NNC(=O)c1cc(O)c(O)c(O)c1)NC1CCCCC1 | -5% | u | -10% | -9%[57.1 µM] | 28µM* | 33% | u
Cn1c(=O)cc(Nc2ccccc2)[nH]c1=O | -8% | 137% | -5% | -28% | 4% | -6% | x
Cc1cccc(N/N=C/c2ccc(O)c(O)c2O)c1 | u | u | u | -9%[11.6 µM] | 25µM* | 10µM* | u
O=C(CSc1nnc(-c2ccco2)o1)c1ccc[nH]1 | u | 14µM* | u | -27% | -16% | 14µM* | u
COc1cccc2c1C(=N)c1c(O)c3c(c(O)c1C2=O)CC(O)(C(C)=O)CC3OC1CC(N)C(O)C(C)O1 (stereo not drawn) | u | u | u | u | 11µM* | x | 24*
Cc1ccc2c(c1)N(C)/C(=C/c1cccc[n+]1C)S2 | -18% | u | -8% | 1%[11.6 µM] | u | u | 38*
O=C(/C=C/c1ccco1)NC(=S)Nc1cccc(-c2nc3ccccc3o2)c1 | 79µM* | u | 32µM* | 50µM* | -14% | 28µM* | u
NCCCCNc1ncnc2ccc(-c3ccc4c(c3)OCO4)cc12 | x | x | x | x | x | x | 30*
COc1ccc(NC2CCCN(C(=O)c3csc(C(C)C)n3)C2)cc1OC (stereo not drawn) | -1% | 16% | -6% | -31% | 1% | 19% | x
COc1ccc(Oc2ncc3nc(CCc4ccccc4)c(=O)n(C4CC4)c3n2)cc1 | -9%[60.1 µM] | x | x | x | x | x | x
CCCN1CNc2c(c(=O)[nH]c(=S)n2CCc2cc(OC)ccc2OC)C1 | 5% | 19% | x | x | 4% | x | x
Nc1nc(C23CC4CC(CC(C4)C2)C3)[nH]c(=O)n1 | -13% | 18% | 6% | -4%[11.6 µM] | u | 2% | 34*
SMILES | Pol kappa inh | Pol iota inh | POLH inh | WRN inhibitor | FEN1 inh-1 | POLB inh | FEN1 inh-2
COc1ccccc1OCC(=O)NCc1ccco1 | 1% | -6% | 0% | 5% | -2% | 8% | x
CN(C(=O)CSc1nc2ccccc2n1Cc1cccc(C(F)(F)F)c1)c1ccccc1 | -13%[60.1 µM] | 9% | -9% | x | -22% | u | x
O=C1Nc2ccccc2C1C(C[N+](=O)[O-])c1ccccn1 (stereo not drawn) | -4% | -9% | -7% | -3%[11.6 µM] | u | 13% | 9.5*
CCN(CC)c1ccc2cc(-c3nc(-c4cccs4)no3)c(=O)oc2c1 | 2% | 12% | -1% | x | -8% | -2% | x
CCN(CC)c1ccc(C=C2SC(=S)NC2=O)cc1 | u | u | u | 50µM* | -29% | x | u
C=CCCCCCCCCC(=O)OC | 4%[60.1 µM] | x | x | x | x | x | x
COc1ccc(-c2nc(SCCOc3ccccc3Cl)n3[nH]c(=O)cc3n2)cc1 | -21% | -20% | -5% | x | -25% | -31% | x
COc1ccccc1/C=C/C(=O)c1cc(Br)ccc1OC(=O)c1ccco1 | -23% | -6% | 4% | 0% | -5% | x | x
Cc1cc2oc3cc(NCCC4CCCN4C)ccc3c(=O)c2cc1C (stereo not drawn) | -4% | -19% | u | -29% | 35µM* | x | 34*
CC(C)c1ccc2oc(-c3cccc(NC(=O)c4ccc5c(c4)OCCO5)c3)nc2c1 | u | u | -17% | x | -2% | -2% | x
CN(C)CCCNc1ncnc2ccc(-c3ccc4c(c3)OCO4)cc12 | x | x | x | x | x | x | 30*
Cc1cccc(NC(=O)CCCCCn2c(=O)[nH]c3ccsc3c2=O)c1 | -23% | -15% | -3% | x | -3% | -1% | x
c1ccc2c(c1)Cc1cc3ccccc3nc1-2 | -13% | u | -10% | -1%[11.6 µM] | u | -9% | 30*
O=[N+]([O-])c1ccc(N/N=C/c2ccc(O)c(O)c2O)c(S(=O)(=O)N2CCOCC2)c1 | u | u | u | u | 20µM* | u | 34*
COc1cc(/C=C2/C(=O)NN(c3ccc(Cl)cc3)C2=O)cc(OC)c1O | -7% | u | -5% | -26% | -11% | -25% | x
CN(C)c1ccc(CNC(=O)c2sc3ncccc3c2-n2cccc2)cc1 | -10%[60.1 µM] | 16% | -17% | x | -17% | 1% | x
Cc1cc(-c2ccc(C)c(S(=O)(=O)N(C)c3ccc(C)c(C)c3)c2)on1 | -11% | 11% | -20% | x | 9% | 2% | x
CCOC(=O)CSc1nc2sc(C)c(C)c2c(=O)n1C | -10% | -2% | -17% | 12% | -8% | -19% | x
COC(=O)c1ccc(/C=N/NC(=O)c2ccc3nc[nH]c3c2)cc1 | -20% | 21% | -16% | -2% | 5% | 6% | x
CCN1/C(=C/c2ccc3cc(C)ccc3[n+]2CC)Sc2ccccc21 | -34% | u | u | u | u | u | 19*
CCOC(=O)CSC1=Nc2ccccc2C2=NC(CCC(=O)NCc3ccccc3)C(=O)N12 (stereo not drawn) | 4%[60.1 µM] | 25% | 0% | x | -1% | 13% | x
